From PubChem BioAssay (Tox21)
“And” between values parts separate entries of the source, which are not always exact repeats. Equal values may be shown once. Results filed as inconclusive are left out. A call without a number means that no potency is given here. Some structures have more than one record in an assay (separate samples or runs), and their calls can disagree. The source made the active and inactive calls. Unless noted, the call rests on the fitted dose curve; in most records, active means well fitted curve in the direction sought with a large enough effect in the repeat runs; inconclusive means weak or mixed curves; inactive means no such curve, though single readings can be large; an effect the other way counts as inactive or inconclusive.

Experiments:
[1] = qHTS assay to test for compound auto fluorescence at 535 nm (green) in HEK293 cells (AID 720680)
[2] = qHTS assay to test for compound auto fluorescence at 460 nm (blue) in HEK293 cell free culture (AID 720681)
In short: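 Blue fluorescence (Ex 405/Em 460 nm, triamterene-equivalent) was read immediately after pin transfer of compound or DMSO into medium (DMEM, 10% FBS) without cells.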

[3] = qHTS assay to test for compound auto fluorescence at 535 nm (green) in HEK293 cell free culture (AID 720682)
In short: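 Each library compound, or DMSO control, is added by pintool to medium alone, comprising DMEM and 10% FBS. Emission at 535 nm following 485 nm excitation is quantified against fluorescein.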

[4] = qHTS assay to test for compound auto fluorescence at 590 nm (red) in HEK293 cell free culture (AID 720683)
In short: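 Red-channel autofluorescence of compounds in culture medium (DMEM, 10% FBS), no cells, measured at 540/590 nm. Rose Bengal sodium is the reference fluorophore for equivalence.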

[5] = qHTS assay to test for compound auto fluorescence at 590 nm (red) in HepG2 cell free culture (AID 720684)
In short: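 No cells present: MEM + 10% FBS only. Compound pinned in, red label read (540/590 nm). Activity = fluorescence equivalent to Rose Bengal sodium.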

[6] = qHTS assay to test for compound auto fluorescence at 460 nm (blue) in HepG2 cell free culture (AID 720685)
In short: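 Cell-free plates of MEM plus 10% FBS received 23 nL compound or DMSO vehicle; blue-channel (405/460 nm) intensity scored against triamterene as reference fluorophore.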

[7] = qHTS assay to test for compound auto fluorescence at 535 nm (green) in HepG2 cell free culture (AID 720686)
[8] = qHTS assay to test for compound auto fluorescence at 460 nm (blue) in HepG2 cells (AID 720687)
In short: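 Blue-channel autofluorescence (Ex/Em 405/460 nm, triamterene-equivalent) was measured after 1 hr compound exposure at 37 C, 5% CO2. Cells were HepG2, plated overnight at 37 C in MEM plus 10% FBS.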

[9] = qHTS assay for identifying genotoxic compounds that show differential cytotoxicity against isogenic chicken DT40 cell lines with known DNA damage response pathways - wild type cell line (AID 743012); further: nearly all actives have a fitted effect of over 60% in size; further: potency means the concentration at half of the fitted maximal effect
In short: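 300 wt DT40 cells/well; cpd (DMSO) pintool-transferred after ~0.5 h at 37 C/5% CO2; 40 h incubation; CellTiter-Glo added, 30 min RT; luminescence read.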

[10] = qHTS assay for identifying genotoxic compounds that show differential cytotoxicity against isogenic chicken DT40 cell lines with known DNA damage response pathways - Rev3 mutant cell line (AID 743014); further: nearly all actives have a fitted effect of over 55% in size; further: potency means the concentration at half of the fitted maximal effect
[11] = qHTS assay for identifying genotoxic compounds that show differential cytotoxicity against isogenic chicken DT40 cell lines with known DNA damage response pathways - Rad54/Ku70 mutant cell line (AID 743015); further: nearly all actives have a fitted effect of over 60% in size; further: potency means the concentration at half of the fitted maximal effect
[12] = qHTS assay to identify small molecule antagonists of the androgen receptor (AR) signaling pathway - cell viability counter screen (AID 743033; further: nearly all actives have a fitted effect of over 45% in size; further: potency means the concentration at half of the fitted maximal effect)
[13] = biological target: Androgen receptor (Homo sapiens) (UniProt P10275); experiment: qHTS assay to identify small molecule antagonists of the androgen receptor (AR) signaling pathway (AID 743035; active means well fitted inhibition curve with a large enough effect in the signal ratio in the repeat runs, not every such curve was filed as active; the % refers to the signal ratio; further: potency means the concentration at half of the fitted maximal effect)
Chain of Androgen receptor (Homo sapiens) (P10275 whole entry, looked up): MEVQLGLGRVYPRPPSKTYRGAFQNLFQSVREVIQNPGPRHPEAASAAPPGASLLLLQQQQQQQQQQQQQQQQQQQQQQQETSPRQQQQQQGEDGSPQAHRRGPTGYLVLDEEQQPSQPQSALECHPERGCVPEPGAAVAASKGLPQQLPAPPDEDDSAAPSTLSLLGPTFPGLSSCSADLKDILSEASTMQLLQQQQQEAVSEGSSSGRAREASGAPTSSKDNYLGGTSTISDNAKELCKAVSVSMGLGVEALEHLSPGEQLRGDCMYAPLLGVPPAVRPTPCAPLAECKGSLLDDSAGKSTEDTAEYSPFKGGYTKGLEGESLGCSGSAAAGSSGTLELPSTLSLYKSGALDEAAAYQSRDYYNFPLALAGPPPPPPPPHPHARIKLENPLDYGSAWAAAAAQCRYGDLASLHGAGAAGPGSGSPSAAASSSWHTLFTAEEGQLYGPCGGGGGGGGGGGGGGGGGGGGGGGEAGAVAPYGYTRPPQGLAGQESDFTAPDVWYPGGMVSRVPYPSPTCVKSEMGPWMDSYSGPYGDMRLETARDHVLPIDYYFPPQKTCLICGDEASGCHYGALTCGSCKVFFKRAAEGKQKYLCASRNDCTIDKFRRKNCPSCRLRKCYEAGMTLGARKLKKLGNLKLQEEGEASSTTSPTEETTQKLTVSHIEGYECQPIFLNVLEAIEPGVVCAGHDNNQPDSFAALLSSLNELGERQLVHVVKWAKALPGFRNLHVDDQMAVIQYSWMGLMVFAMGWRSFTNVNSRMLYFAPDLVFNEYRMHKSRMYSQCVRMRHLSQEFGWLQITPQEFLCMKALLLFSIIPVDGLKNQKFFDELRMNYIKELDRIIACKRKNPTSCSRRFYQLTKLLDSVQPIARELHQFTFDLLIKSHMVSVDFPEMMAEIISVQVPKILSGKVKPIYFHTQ
In short: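 In this cell-based reporter screen, compounds were tested in concentration series against R1881-activated HEK293 cells expressing beta-lactamase under UAS control; after 16 h at 37C, FRET substrate was added and fluorescence read 2 h later.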

[14] = biological target: Androgen receptor (Homo sapiens) (UniProt P10275); experiment: qHTS assay to identify small molecule agonists of the androgen receptor (AR) signaling pathway using the MDA cell line (AID 743040; further: nearly all actives have a fitted effect of over 20% in size)
In short: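 Stable MMTV-luciferase reporter in MDA-kb2 cells; note the promoter carries GR as well as AR response elements. 16 h compound treatment, 37C, 0% CO2; ONE-Glo luminescence endpoint.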

[15] = qHTS assay to identify small molecule antagonists of the androgen receptor (AR) signaling pathway using the MDA cell line - cell viability counter screen (AID 743041; further: nearly all actives have a fitted effect of over 45% in size; further: potency means the concentration at half of the fitted maximal effect)
In short: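 Using the breast carcinoma line MDA-kb2 AR-luc, test chemicals were co-incubated with R1881 for 16 h; CellTiter-Fluor reagent, added at 15.5 h, provided a fluorescence measure of live cells.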

[16] = biological target: Androgen receptor (Homo sapiens) (UniProt P10275); experiment: qHTS assay to identify small molecule antagonists of the androgen receptor (AR) signaling pathway using the MDA cell line (AID 743042; further: nearly all actives have a fitted effect of over 55% in size; further: potency means the concentration at half of the fitted maximal effect)
In short: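 Antagonist mode: compounds plus R1881 agonist added to MDA-kb2 AR-luc cells, incubated 16 h at 37C. Luciferase reporter luminescence quantified, with multiplexed CellTiter-Fluor readout for cell viability.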

[17] = qHTS assay to identify small molecule antagonists of the glucocorticoid receptor (GR) signaling pathway - cell viability counter screen (AID 720693); further: nearly all actives have a fitted effect of over 55% in size; further: potency means the concentration at half of the fitted maximal effect
[18] = biological target: Glucocorticoid receptor (Homo sapiens) (UniProt P04150); experiment: qHTS assay to identify small molecule agonists of the glucocorticoid receptor (GR) signaling pathway (AID 720691; active means well fitted activation curve with a large enough effect in the signal ratio in the repeat runs, not every such curve was filed as active; the % refers to the signal ratio)
Chain of Glucocorticoid receptor (Homo sapiens) (P04150 whole entry, looked up): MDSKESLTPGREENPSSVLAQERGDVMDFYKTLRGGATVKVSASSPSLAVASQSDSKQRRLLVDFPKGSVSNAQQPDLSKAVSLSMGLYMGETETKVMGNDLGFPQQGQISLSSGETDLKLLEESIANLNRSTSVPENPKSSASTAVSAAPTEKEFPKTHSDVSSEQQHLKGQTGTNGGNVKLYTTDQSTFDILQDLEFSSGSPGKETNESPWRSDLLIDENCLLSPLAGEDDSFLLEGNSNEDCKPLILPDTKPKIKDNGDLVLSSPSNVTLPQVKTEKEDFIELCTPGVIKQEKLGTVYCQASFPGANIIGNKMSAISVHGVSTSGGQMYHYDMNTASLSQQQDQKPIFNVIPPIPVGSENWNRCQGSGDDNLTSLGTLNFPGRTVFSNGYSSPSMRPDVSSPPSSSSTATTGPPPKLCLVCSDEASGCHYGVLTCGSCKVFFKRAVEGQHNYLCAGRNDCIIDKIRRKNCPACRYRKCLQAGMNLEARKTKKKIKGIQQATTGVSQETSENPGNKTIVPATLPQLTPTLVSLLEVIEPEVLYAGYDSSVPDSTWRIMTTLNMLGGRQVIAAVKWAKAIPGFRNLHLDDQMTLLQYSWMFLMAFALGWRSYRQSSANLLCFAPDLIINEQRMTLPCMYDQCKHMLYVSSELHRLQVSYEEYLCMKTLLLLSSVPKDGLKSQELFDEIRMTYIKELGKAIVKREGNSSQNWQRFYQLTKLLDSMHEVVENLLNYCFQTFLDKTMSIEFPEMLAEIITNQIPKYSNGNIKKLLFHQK
In short: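 A HeLa cervical cancer line expressing GR and a glucocorticoid response element-driven beta-lactamase gene is treated with compounds for 18 h; LiveBLAzer B/G FRET substrate is then applied and fluorescence read.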

[19] = biological target: Glucocorticoid receptor (Homo sapiens) (UniProt P04150); experiment: qHTS assay to identify small molecule antagonists of the glucocorticoid receptor (GR) signaling pathway (AID 720692; active means well fitted inhibition curve with a large enough effect in the signal ratio in the repeat runs, not every such curve was filed as active; the % refers to the signal ratio)
In short: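 GRE-bla HeLa line, dex-stimulated (5 nM final). Compound exposure 18 h, 37 C. Beta-lactamase FRET read after 2 h RT substrate.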

[20] = biological target: Androgen receptor (Homo sapiens) (UniProt P10275); experiment: qHTS assay to identify small molecule agonists of the androgen receptor (AR) signaling pathway (AID 743036; active means well fitted activation curve with a large enough effect in the signal ratio in the repeat runs, with a control signal flat, not every such curve was filed as active; the % refers to the signal ratio)
In short: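 Following a 4 h settling period, AR-UAS-bla HEK293 cells were dosed with compounds for 16 h at 37C. A 2 h room-temperature incubation with LiveBLAzer B/G FRET substrate preceded the fluorescence measurement.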

SMILES	Potency [1]	Potency [2]	Potency [3]	outcome [4]	outcome [5]	Potency [6]	Potency [7]	Potency [8]	Potency [9]	Potency [10]	Potency [11]	Potency [12]	Potency [13]	outcome [14]	Potency [15]	Potency [16]	Potency [17]	Potency [18]	Potency [19]	Potency [20]
Cc1c(O)cccc1C(=O)N[C@@H](CSc1ccccc1)[C@H](O)CN1C[C@H]2CCCC[C@H]2C[C@H]1C(=O)NC(C)(C)C	inactive	inactive	inactive	inactive	inactive	inactive	inactive	inactive	11.9 µM (active) and 29.8 µM (active)	13.3 µM (active) and 23.7 µM (active)	13.3 µM (active) and 18.8 µM (active)	19 µM (active) and 16.9 µM (active)	10.7 µM (active) and 6.74 µM (active)	inactive	27.8 µM (active) and 59.5 µM (active)	26.6 µM (active) and 29.8 µM (active)				
COc1ccc(CCN2CCC(Nc3nc4ccccc4n3Cc3ccc(F)cc3)CC2)cc1	inactive	inactive	inactive	inactive	inactive	inactive	inactive	inactive	5.96 µM (active) and 7.01 µM (active)	7.5 µM (active) and 6.25 µM (active)	8.41 µM (active) and 8.82 µM (active)	21.3 µM (active) and 6.3 µM (active)			39.4 µM (active)					
CC(C)C(=O)c1c(C(C)C)nn2ccccc12	inactive	inactive	inactive	inactive	inactive	inactive	inactive	inactive		inactive		inactive			inactive		inactive			
CN(C)c1ccc2nc3ccc(=[N+](C)C)cc-3sc2c1	inactive	inactive	inactive	inactive	inactive	inactive	inactive	inactive	473 nM (active) and 2.34 µM (active) and 686 nM (active)	750 nM (active) and 587 nM (active) and 686 nM (active)	422 nM (active) and 262 nM (active) and 386 nM (active)	1.87 µM (active) and 3.09 µM (active)			5.96 µM (active) and 11.7 µM (active) and 17.2 µM (active)					
Nc1cc(S(=O)(=O)O)cc2cc(S(=O)(=O)O)cc(O)c12	inactive		inactive	inactive	inactive	inactive	inactive	inactive	inactive	inactive and 24.3 µM (active)		inactive			inactive		inactive	inactive	inactive	
Cc1ccc(-c2cc(C(F)(F)F)nn2-c2ccc(S(N)(=O)=O)cc2)cc1	inactive	inactive	inactive	inactive	inactive	inactive	inactive	inactive	23.7 µM (active) and 27.3 µM (active)	21.1 µM (active) and 54.3 µM (active) and 24.3 µM (active)		34.5 µM (active) and 43.6 µM (active)	23.9 µM (active)	inactive	inactive	inactive and 60.9 µM (active) and 68.6 µM (active)				inactive
Oc1ccc(Cl)cc1Cc1cc(Cl)ccc1O	inactive	inactive	inactive	inactive	inactive	inactive	inactive	inactive	23.7 µM (active) and 39.3 µM (active) and 21.7 µM (active)	16.8 µM (active) and 31.2 µM (active) and 10.9 µM (active)		19.8 µM (active) and 11 µM (active)		inactive	inactive	27.8 µM (active) and 38.6 µM (active)	39.6 µM (active) and 34.7 µM (active)			inactive
CC(C)(c1ccccc1)c1ccc(Nc2ccc(C(C)(C)c3ccccc3)cc2)cc1	inactive	inactive	inactive	inactive	inactive	inactive	inactive	inactive	inactive and 54.5 µM (active)	inactive and 54.5 µM (active)		inactive			inactive		inactive			
CCCN[C@H]1CCc2nc(N)sc2C1	inactive	inactive	inactive	inactive	inactive	inactive	inactive	inactive	inactive	inactive	inactive	inactive			inactive		inactive			
Nc1cc(Cl)c(-c2cc(Cl)c(N)cc2Cl)cc1Cl	inactive	inactive	inactive	inactive	inactive	inactive	inactive	inactive	5.44 µM (active) and 4.86 µM (active)	2.43 µM (active) and 5.45 µM (active)		43.6 µM (active) and 49 µM (active)	21.9 µM (active) and 17.4 µM (active)	inactive	61.1 µM (active)	54.4 µM (active) and 68.6 µM (active)	54.9 µM (active) and 49 µM (active)			
CC(=O)C1=C(C)[C@@H]2C[C@@]3(C1)[C@H](C)CC[C@H]3C2(C)C	inactive	inactive	inactive	inactive	inactive	inactive	inactive	inactive	inactive	inactive	inactive	inactive			inactive		inactive			
